{"source": "PubChem BioAssay AID1745848", "about": "(National Center for Advancing Translational Sciences (NCATS), 2022)", "note": "The campaign covered roughly 2,100 compounds. About 940 (45%) were called active. About 48% were inconclusive and are not listed. Calls come from the whole dose curve; as a rule, active = well fitted inhibition curve with a large enough effect; inconclusive = small, poorly fitted or top-dose-only effect; inactive = no such curve, though single readings can be large or run the other way. So high a share suggests a set chosen from earlier hits. Some of the results follow. Potency is the fitted concentration of half-maximal effect.", "data": [{"assay": "Confirmatory qHTS for Inhibitors of ATXN expression; note: nearly all actives have a fitted effect of over 65% in size", "details": "ATXN2-luciferase reporter cells, luminescence, 24 h; series mostly up to 11.5 µM", "method_in_brief": "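A titration, incubated 24 h with reporter cells expressing ATXN2-luciferase. Luminescence (SteadyGlo) gives ATXN2 expression, multiplexed GF-AFC fluorescence gives viability; normalised to DMSO and medium-only wells.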", "values": [{"smiles": "COc1cc([C@@H]2c3cc4c(cc3[C@@H](O[C@@H]3O[C@@H]5CO[C@@H](C)O[C@H]5[C@H](O)[C@H]3O)[C@H]3COC(=O)[C@H]23)OCO4)cc(OC)c1O", "Potency": "0.631 µM (active)"}, {"smiles": "Cc1ccc(CN2CC(C(=O)Nc3ncc(C)s3)CC2=O)cc1", "note": "(centres undefined)", "Potency": "1.78 µM (active)"}, {"smiles": "COc1cc(/C=N\\NC(=O)CC#N)ccc1OC/C=C/c1ccccc1", "Potency": "28.2 µM (active)"}, {"smiles": "CCCOc1ccc(C(=O)NC(=S)NNC(=O)c2c(-c3ccccc3)noc2C)cc1", "Potency": "inactive"}, {"smiles": "COc1cc(OC)cc(-c2cc3nc(C)c(CCC(=O)NCc4ccccc4)c(C)n3n2)c1", "Potency": "4.47 µM (active)"}, {"smiles": "Cc1ccc(N2CC(C(=O)Nc3nccs3)CC2=O)cc1Cl", "note": "(centres undefined)", "Potency": "2.24 µM (active)"}, {"smiles": "O=[N+]([O-])c1ccc(O)c(/C=N/Nc2ccccn2)c1", "Potency": "0.631 µM (active)"}, {"smiles": "CCC(=O)NC(c1ccc(Cl)cc1Cl)c1ccc2cccnc2c1O", "note": "(centres undefined)", "Potency": "1.26 µM (active)"}, {"smiles": "CC1CCN(Cc2c(C(=O)N/N=C/c3cc(Br)ccc3O)nnn2-c2nonc2N)CC1", "Potency": "0.794 µM (active)"}, {"smiles": "CCc1nc2ccccc2c(C(=O)OCC(=O)Nc2ccc(NC(C)=O)cc2)c1C", "Potency": "inactive"}, {"smiles": "CCOc1cc(/C=N/Nc2cc(C)nc(-n3nc(C)cc3C)n2)ccc1O", "Potency": "0.708 µM (active)"}, {"smiles": "FC(F)(F)c1nc(-c2cccs2)ncc1-c1nnnn1-c1ccc(Cl)cc1", "Potency": "20 µM (active)"}, {"smiles": "COc1cccc(CN(C)C(=O)CNC(=O)c2ccc(-c3ccccc3)cc2)c1OC", "Potency": "14.1 µM (active)"}, {"smiles": "NS(=O)(=O)c1ccc(Nc2nc(-c3ccc(F)cc3)cs2)cc1", "Potency": "inactive"}, {"smiles": "O=C(Nc1nc(-c2ccccn2)cs1)c1ccc(F)c(S(=O)(=O)N2CCOCC2)c1", "Potency": "1.78 µM (active)"}, {"smiles": "S=C(NCCCN1CCOCC1)N1CCN(c2nc(-c3ccccc3)cs2)CC1", "Potency": "11.2 µM (active)"}, {"smiles": "Cn1c(/C=C/c2ccc(Cl)cc2Cl)c([N+](=O)[O-])c(=O)n(C)c1=O", "Potency": "11.2 µM (active)"}, {"smiles": "CCOc1cc(CNCCO)cc(Br)c1OCc1ccccc1", "Potency": "12.6 µM (active)"}, {"smiles": "O=[N+]([O-])c1ccc(O)c(/C=N\\N=C2c3ccccc3-c3ccccc32)c1", "Potency": "3.98 µM (active)"}, {"smiles": "COc1ccc(Cc2nnc(N/N=C/c3ccc(O)cc3)[nH]c2=O)cc1OC", "Potency": "0.631 µM (active)"}, {"smiles": "COc1ccc(O)c(/C=N/NC(=O)c2ccc(CSc3nc(C)cc(C)n3)cc2)c1", "Potency": "2.82 µM (active)"}, {"smiles": "CC(=O)c1sc(C(C)(C)C)cc1NC(=O)/C=C/C(=O)O", "Potency": "17.8 µM (active)"}, {"smiles": "CCN(CC)c1ccc(/C=N/NC(=O)c2cccc(S(=O)(=O)N3CCOCC3)c2)c(O)c1", "Potency": "0.891 µM (active)"}, {"smiles": "C(=N\\Nc1ccc2nncn2n1)/c1ccccn1", "Potency": "17.8 µM (active)"}, {"smiles": "CC(=O)Nc1ccc(NC2=Nc3ccccc3N3C2=Nc2c(c(C)nn2-c2ccccc2)C3c2ccccc2)cc1", "note": "(centres undefined)", "Potency": "1.26 µM (active)"}, {"smiles": "CCN(CC)CCNC1=NCCn2c1cc1cc(OC)ccc12", "Potency": "1.78 µM (active)"}, {"smiles": "Cc1ccc(-c2cc(C(=O)NCCCN3CCOCC3)no2)cc1", "Potency": "7.94 µM (active)"}, {"smiles": "CCOC(=O)c1ccc(NC(=O)C2CCCN(S(=O)(=O)c3ccc(F)cc3)C2)cc1", "note": "(centres undefined)", "Potency": "28.2 µM (active)"}, {"smiles": "CSc1ncnc2c1ncn2CC(=O)C1CCC2C3CCC4=CC(=O)CCC4(C)C3CCC12C", "note": "(centres undefined)", "Potency": "11.2 µM (active)"}, {"smiles": "COC(=O)C1=C(C)N(Cc2ccccc2)C(=NCCc2ccccn2)N[C@H]1c1cccc(C(F)(F)F)c1", "Potency": "3.16 µM (active)"}, {"smiles": "CC(C)Nc1nc(-c2ccccn2)nc(-c2ccccc2)c1C#N", "Potency": "inactive"}, {"smiles": "Cc1cc(=O)oc2c1c(C)nn2-c1cccc(Cl)c1", "Potency": "inactive"}, {"smiles": "O=c1c2c(-c3ccccc3)csc2nc2c3ccccc3c(NCCN3CCOCC3)nn12", "Potency": "3.16 µM (active)"}, {"smiles": "CCn1c(C)cc(C(=O)CN2C(=O)c3ccccc3S2(=O)=O)c1C", "Potency": "1.26 µM (active)"}, {"smiles": "Cc1ccn2c(Nc3ccccc3)c(-c3ccccn3)nc2c1", "Potency": "0.708 µM (active)"}, {"smiles": "Cc1nc2ccccc2c(=O)n1/N=C/c1c(O)ccc2oc3c(c12)CCCC3", "Potency": "15.8 µM (active)"}, {"smiles": "Cc1sc(NC(=O)c2cc(-c3ccc(Cl)cc3)nc3ccccc23)c(C(N)=O)c1C", "Potency": "7.08 µM (active)"}, {"smiles": "COCCNc1nc(-c2cc(C)n(CCc3ccc(OC)cc3)c2C)cs1", "Potency": "inactive"}, {"smiles": "OC[C@@H]1CN(Cc2ccc(-c3ccccc3)cc2)C[C@H](n2cnc3c(Nc4ccccc4)ncnc32)O1", "Potency": "15.8 µM (active)"}, {"smiles": "O=C(CCN1C(=O)C2CC=CCC2C1=O)Nc1nc(-c2ccc(F)c(F)c2)cs1", "note": "(centres undefined)", "Potency": "inactive"}, {"smiles": "Cc1ccnc(NC(=O)C2CCN(S(=O)(=O)c3c(C)c(C)cc(C)c3C)CC2)c1", "Potency": "2.24 µM (active)"}, {"smiles": "C=CCSc1nc2ccccc2n1C(=O)/C=C/c1ccc(OC)c(OC)c1", "Potency": "2.82 µM (active)"}, {"smiles": "Oc1c(C(Nc2nccs2)c2ccc(C(F)(F)F)cc2)ccc2cccnc12", "note": "(centres undefined)", "Potency": "1.78 µM (active)"}, {"smiles": "CN(CC(=O)Nc1ccc(Cl)c(C(F)(F)F)c1)C(=O)c1cccnc1Sc1ccccc1", "Potency": "inactive"}, {"smiles": "NC(=O)c1c(NC(=O)c2ccc(S(=O)(=O)N3CCOCC3)cc2)sc2c1CCCCC2", "Potency": "inactive"}, {"smiles": "COc1ccc(CNC(=O)Nc2nc(C(N)Cc3ccc(Cl)cc3)cs2)cc1", "note": "(centres undefined)", "Potency": "28.2 µM (active)"}, {"smiles": "Oc1cccc(C(Nc2nccs2)c2ccc3cccnc3c2O)c1", "note": "(centres undefined)", "Potency": "2.51 µM (active)"}, {"smiles": "CCCCC(=O)NC(c1ccccc1Cl)c1ccc2cccnc2c1O", "note": "(centres undefined)", "Potency": "2 µM (active)"}, {"smiles": "CCCN(CCC)S(=O)(=O)c1ccc(C(=O)Nc2nnc(-c3cc(OC)cc(OC)c3)o2)cc1", "Potency": "1.58 µM (active)"}, {"smiles": "O=C(N/N=C/c1cc(Cl)ccc1O)c1ccncc1", "Potency": "3.16 µM (active)"}, {"smiles": "COc1ccc2nc(C)cc(NCc3cccc(C(F)(F)F)c3)c2c1", "Potency": "14.1 µM (active)"}, {"smiles": "Cn1cccc1/C=N/N1CCN(Cc2ccccc2Cl)CC1", "Potency": "inactive"}, {"smiles": "Cc1ccc(CN2CCSc3ccc(C(=O)NC4CCN(Cc5ccccc5)CC4)cc32)cc1", "Potency": "3.16 µM (active)"}, {"smiles": "COc1cccc(/C=N/n2c(N)c(S(=O)(=O)c3cccs3)c3nc4ccccc4nc32)c1OC", "Potency": "14.1 µM (active)"}, {"smiles": "Cn1c(-[n+]2c(-c3ccccc3)cc(-c3ccccc3)cc2-c2ccccc2)nc2c([N+](=O)[O-])cccc21", "Potency": "inactive"}, {"smiles": "CCN1CCN(C(=S)c2ccc(-c3ccccc3)cc2)CC1", "Potency": "1.58 µM (active)"}, {"smiles": "O=C1c2cccc3c([N+](=O)[O-])ccc(c23)C(=O)N1c1ccccn1", "Potency": "3.98 µM (active)"}, {"smiles": "CCOC(=O)c1c(NC(=O)C(Sc2ccccc2)c2ccccc2)sc(C(=O)N(C)C)c1C", "note": "(centres undefined)", "Potency": "25.1 µM (active)"}, {"smiles": "COCC(C)n1c(C)cc(C(=O)COC(=O)c2cccn2C)c1C", "note": "(centres undefined)", "Potency": "2.24 µM (active)"}, {"smiles": "CC[C@]12c3[nH]c4ccc(Cl)cc4c3CCN1C(=O)[C@@H](CC(=O)NCC13CC4CC(CC(C4)C1)C3)C[C@@H]2C(=O)N1CCN(C(=O)c2ccco2)CC1", "Potency": "3.55 µM (active)"}, {"smiles": "CC(C)C(=O)NC(c1ccccc1)c1cc([N+](=O)[O-])c2cccnc2c1O", "note": "(centres undefined)", "Potency": "10 µM (active)"}, {"smiles": "N#C/C(=C\\C=C\\c1ccccc1[N+](=O)[O-])C(=O)NC1CCCCC1", "Potency": "17.8 µM (active)"}, {"smiles": "CCN(CC)S(=O)(=O)c1cc(NC(=O)C2CCN(c3ncnc4sc(C)c(C)c34)CC2)ccc1Cl", "Potency": "3.55 µM (active)"}, {"smiles": "ClC(Cl)(Cl)c1nc2ccccc2n2nncc12", "Potency": "2.82 µM (active)"}]}]}
